Laboratory results from PubChem BioAssay (NCATS).
Values joined by “and” are separate entries in the source; they are usually repeats but may differ in a detail not shown here. Equal entries are not always repeated. Records with an inconclusive call do not appear. Active and inactive are the calls of the source. Unless noted, calls come from the whole dose curve; as a rule, active = well fitted curve in the direction sought with a large enough effect; inconclusive = small, poorly fitted or top-dose-only effect, or another doubt; inactive = no such curve, though single readings can be large; an effect the other way counts as inactive or inconclusive.

Experiments:
[1] = molecular target: Peroxisome proliferator-activated receptor gamma (Homo sapiens) (UniProt P37231); assay: qHTS assay for small molecule antagonists of peroxisome proliferator-activated receptor gamma signaling (AID 588537; active = well fitted inhibition curve with a large enough effect in the signal ratio, with a control signal flat, not every such curve was filed as active; the % refers to the signal ratio;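 note: reporter cells co-stimulated with 50 nM rosiglitazone agonist during compound treatment; % of control where 0% means no effect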)
Sequence of Peroxisome proliferator-activated receptor gamma (Homo sapiens) (P37231 whole entry, looked up): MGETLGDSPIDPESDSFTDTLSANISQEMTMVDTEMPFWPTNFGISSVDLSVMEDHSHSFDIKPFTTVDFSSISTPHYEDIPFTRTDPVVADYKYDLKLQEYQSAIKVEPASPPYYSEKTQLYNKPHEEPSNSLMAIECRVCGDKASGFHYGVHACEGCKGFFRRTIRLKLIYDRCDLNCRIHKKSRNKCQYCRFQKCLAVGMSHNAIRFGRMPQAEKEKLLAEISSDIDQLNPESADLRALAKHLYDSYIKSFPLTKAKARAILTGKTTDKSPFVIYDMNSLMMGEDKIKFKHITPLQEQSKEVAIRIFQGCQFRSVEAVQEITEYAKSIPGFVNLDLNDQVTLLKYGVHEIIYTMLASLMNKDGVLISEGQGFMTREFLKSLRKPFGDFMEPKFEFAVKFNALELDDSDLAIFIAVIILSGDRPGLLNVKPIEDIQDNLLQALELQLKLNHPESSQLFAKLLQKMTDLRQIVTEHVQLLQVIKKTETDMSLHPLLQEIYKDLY
Outline: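 PPARγ-UAS-bla HEK293 cells (3000/well) in 1% charcoal/dextran-stripped FBS are treated with compound, then stimulated with 50 nM rosiglitazone for 16 h at 37 °C. Read-out is CCF4 β-lactamase fluorescence after 2 h at RT. IC50 comes from Hill fits normalised to rosiglitazone and DMSO.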

[2] = qHTS assay for small molecule activators of the p53 signaling pathway (AID 651743; active = well fitted activation curve with a large enough effect in the signal ratio, not every such curve was filed as active; the % refers to the signal ratio; note: series mostly up to about 92 µM; % of control where 0% means no effect); details: HCT-116 p53RE-bla, beta-lactamase FRET ratio, 16 h; stronger effect = higher value
Outline: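 p53RE-bla HCT-116 cells carrying a beta-lactamase reporter under p53 response elements were exposed to compounds for 16 hours at 37 C. Reporter activity read as fluorescence after 2 hours at room temperature with LiveBLAzer B/G FRET substrate.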

[3] = molecular target: Estrogen receptor (Homo sapiens) (UniProt P03372); assay: qHTS assay for small molecule antagonists of estrogen receptor alpha signaling (AID 588513; active = well fitted curve in the direction sought with a large enough effect in the signal ratio, with a control signal flat, not every such curve was filed as active; the % refers to the signal ratio; note: % is set by controls: 0 for no effect and ±100 for the full control effect)
Sequence of Estrogen receptor (Homo sapiens) (P03372 whole entry, looked up): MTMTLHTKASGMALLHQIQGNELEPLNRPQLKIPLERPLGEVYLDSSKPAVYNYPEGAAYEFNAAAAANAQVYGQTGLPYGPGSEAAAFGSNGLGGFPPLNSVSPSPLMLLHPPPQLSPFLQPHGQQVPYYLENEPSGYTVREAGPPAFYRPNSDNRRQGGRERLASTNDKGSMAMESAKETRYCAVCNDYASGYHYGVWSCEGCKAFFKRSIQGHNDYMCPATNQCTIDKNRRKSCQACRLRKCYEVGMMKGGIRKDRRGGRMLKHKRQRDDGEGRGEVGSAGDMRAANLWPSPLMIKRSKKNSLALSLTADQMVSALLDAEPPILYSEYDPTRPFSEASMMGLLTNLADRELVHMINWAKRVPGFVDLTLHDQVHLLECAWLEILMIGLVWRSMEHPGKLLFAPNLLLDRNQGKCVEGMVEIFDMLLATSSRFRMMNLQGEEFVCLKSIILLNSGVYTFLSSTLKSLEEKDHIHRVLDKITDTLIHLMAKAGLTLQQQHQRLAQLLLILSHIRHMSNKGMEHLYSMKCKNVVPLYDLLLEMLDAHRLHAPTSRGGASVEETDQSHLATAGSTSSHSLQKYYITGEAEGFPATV
Outline: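 ER-alpha-UAS-bla GripTite HEK 293 cells in 2% charcoal/dextran-treated FBS medium; compounds titrated (1:2, duplicate), then stimulated with 0.5 nM 17-beta-estradiol for 18 h at 37C. CCF4 beta-lactamase fluorescence; Hill-fit IC50 and efficacy.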

[4] = molecular target: Estrogen receptor (Homo sapiens) (UniProt P03372); assay: qHTS assay for small molecule agonists of estrogen receptor alpha signaling (AID 588514; calls by dose curve;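 note: 0% = vehicle only and 100% = reference agonist; nearly all actives have a fitted effect of over 70% in size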)
Outline: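 ER-alpha-UAS-bla GripTite HEK293 cells, 5000/well in 2% charcoal/dextran-stripped FBS medium, treated with compound titrations 18 h at 37 C. CCF4 beta-lactamase read by fluorescence after 2 h RT; normalised to 20 nM 17-beta-estradiol (100%) and DMSO (0%), Hill fit for EC50 and efficacy.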

[5] = molecular target: Androgen receptor (Homo sapiens) (UniProt P10275); assay: qHTS assay for small molecule agonists of androgen receptor signaling (AID 588515; active = well fitted curve in the direction sought with a large enough effect in the signal ratio, with a control signal flat; the % refers to the signal ratio; note: % is set by controls: 0 for no effect and ±100 for the full control effect); details: AR-UAS-bla HEK293, beta-lactamase ratio, agonist 16 h; stronger effect = higher value
Sequence of Androgen receptor (Homo sapiens) (P10275 whole entry, looked up): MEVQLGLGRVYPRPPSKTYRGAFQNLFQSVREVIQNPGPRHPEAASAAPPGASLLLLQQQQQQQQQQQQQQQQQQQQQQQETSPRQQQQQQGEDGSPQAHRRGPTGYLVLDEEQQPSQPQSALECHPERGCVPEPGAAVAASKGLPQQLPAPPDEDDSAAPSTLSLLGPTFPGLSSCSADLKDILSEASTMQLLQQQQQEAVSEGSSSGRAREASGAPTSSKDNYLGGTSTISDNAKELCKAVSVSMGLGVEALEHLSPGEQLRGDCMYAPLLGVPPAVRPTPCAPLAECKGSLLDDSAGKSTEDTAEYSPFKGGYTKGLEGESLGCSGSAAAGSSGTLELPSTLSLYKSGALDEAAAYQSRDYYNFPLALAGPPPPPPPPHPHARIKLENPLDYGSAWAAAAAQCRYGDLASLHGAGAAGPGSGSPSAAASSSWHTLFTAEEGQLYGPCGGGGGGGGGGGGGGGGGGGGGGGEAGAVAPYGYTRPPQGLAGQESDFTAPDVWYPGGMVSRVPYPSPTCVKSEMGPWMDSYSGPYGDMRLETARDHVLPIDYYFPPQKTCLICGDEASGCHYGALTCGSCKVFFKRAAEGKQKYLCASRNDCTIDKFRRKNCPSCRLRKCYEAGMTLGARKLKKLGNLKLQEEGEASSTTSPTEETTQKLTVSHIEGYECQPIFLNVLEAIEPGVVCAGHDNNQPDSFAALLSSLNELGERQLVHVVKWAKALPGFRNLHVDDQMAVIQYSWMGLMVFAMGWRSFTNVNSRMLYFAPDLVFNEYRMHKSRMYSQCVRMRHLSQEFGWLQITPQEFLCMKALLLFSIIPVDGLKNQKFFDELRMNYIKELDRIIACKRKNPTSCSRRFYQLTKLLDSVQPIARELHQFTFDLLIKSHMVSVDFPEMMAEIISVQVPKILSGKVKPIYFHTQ
Outline: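 EC50 and efficacy came from Hill fits of titrations (up to 92 uM) normalized to 30 nM R1881 as 100% and DMSO as 0%. Compound exposure was 16 h at 37 C on AR-UAS-bla HEK293 cells, with a 405/460/530 nm CCF4 fluorescence read.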

[6] = molecular target: Androgen receptor (Homo sapiens) (UniProt P10275); assay: qHTS assay for small molecule antagonists of androgen receptor signaling (AID 588516; active = well fitted curve in the direction sought with a large enough effect in the signal ratio, with a control signal flat, not every such curve was filed as active; the % refers to the signal ratio; note: % is set by controls: 0 for no effect and ±100 for the full control effect)
Outline: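 AR-UAS-bla GripTite HEK 293 cells (2000/well) treated with compound titrations plus 10 nM R1881 for 16 h at 37C. Beta-lactamase read by CCF4 FRET (460/530 nm); IC50 from Hill fits, normalized to R1881 and DMSO control wells.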

[7] = qHTS assay to identify small molecules that stimulate interleukin-8 (IL-8) secretion (AID 651758; active = well fitted activation curve with a large enough effect in the signal ratio; the % refers to the signal ratio; note: 0% is about no effect)
Outline: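 THP-1 cells (2000/well) exposed to compound 16 h at 37 C; secreted IL-8 then detected by HTRF with cryptate- and XL665-labelled anti-IL-8 antibody pair after 1-3 h at room temperature.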

[8] = molecular target: Guanine nucleotide-binding protein G(i) subunit alpha-1 (Homo sapiens) (UniProt P63096); assay: qHTS Assay for Inhibitors of RGS12 GoLoco Motif Activity (Green Fluorophore) (AID 879);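 note: 0% = labeled peptide with Gαi1 and full inhibition = labeled peptide alone without protein; negative values mean loss of peptide binding seen as reduced polarization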
Sequence of Guanine nucleotide-binding protein G(i) subunit alpha-1 (Homo sapiens) (P63096 whole entry, looked up): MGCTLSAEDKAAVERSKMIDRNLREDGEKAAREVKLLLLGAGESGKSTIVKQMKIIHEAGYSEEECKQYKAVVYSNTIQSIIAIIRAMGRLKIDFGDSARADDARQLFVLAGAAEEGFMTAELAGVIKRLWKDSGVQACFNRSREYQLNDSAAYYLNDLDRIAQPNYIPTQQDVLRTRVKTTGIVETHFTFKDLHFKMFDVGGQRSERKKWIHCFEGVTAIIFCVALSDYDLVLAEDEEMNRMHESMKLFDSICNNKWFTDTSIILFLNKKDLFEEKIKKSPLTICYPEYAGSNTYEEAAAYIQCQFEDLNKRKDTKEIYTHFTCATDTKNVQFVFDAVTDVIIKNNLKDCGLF
Outline: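 Fluorescence polarization assay: 50 nM Gαi1 with 10 nM FITC-labeled RGS12 GoLoco peptide in 10 mM Tris pH 7.5, 150 mM NaCl, 0.1 mM GDP, 0.05% NP40, 10 min at room temperature with compound.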

[9] = qHTS Assay for Identification of Small Molecule Antagonists for NFkB Signaling Pathway (AID 895; active = well fitted inhibition curve with a large enough effect in the signal ratio, with a control signal flat, not every such curve was filed as active; the % refers to the signal ratio; note: % is set by controls: 0 for no effect and ±100 for the full control effect)
Outline: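 ME-180 NFkB-bla cells (beta-lactamase under NFkB response element), plated overnight, treated with compound then 10 pM TNF alpha (about EC50) for 5 hrs at 37 C. LiveBLAzer FRET read at 460/530 nm emission, 405 nm excitation.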

[10] = qHTS Assay for Identification of Small Molecule Agonists for Thrombopoietin (TPO) Signaling Pathway (AID 917); note: % is set by controls: 0 for no effect and ±100 for the full control effect
Outline: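 Murine Ba/F3 cells expressing human TPO receptor and GPIIb-promoter luciferase, IL-3-starved overnight, given compound plus TPO at 26 pM (EC50). After 24 h at 37 C, 5% CO2, luminescence read.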

[11] = molecular target: Pyruvate kinase (Leishmania mexicana) (UniProt Q27686); assay: qHTS Validation Assay for Inhibitors of Leishmania Mexicana Pyruvate Kinase (AID 945);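 note: 0% = DMSO only neutral control wells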
Sequence of Pyruvate kinase (Leishmania mexicana) (Q27686 2-499 E452W): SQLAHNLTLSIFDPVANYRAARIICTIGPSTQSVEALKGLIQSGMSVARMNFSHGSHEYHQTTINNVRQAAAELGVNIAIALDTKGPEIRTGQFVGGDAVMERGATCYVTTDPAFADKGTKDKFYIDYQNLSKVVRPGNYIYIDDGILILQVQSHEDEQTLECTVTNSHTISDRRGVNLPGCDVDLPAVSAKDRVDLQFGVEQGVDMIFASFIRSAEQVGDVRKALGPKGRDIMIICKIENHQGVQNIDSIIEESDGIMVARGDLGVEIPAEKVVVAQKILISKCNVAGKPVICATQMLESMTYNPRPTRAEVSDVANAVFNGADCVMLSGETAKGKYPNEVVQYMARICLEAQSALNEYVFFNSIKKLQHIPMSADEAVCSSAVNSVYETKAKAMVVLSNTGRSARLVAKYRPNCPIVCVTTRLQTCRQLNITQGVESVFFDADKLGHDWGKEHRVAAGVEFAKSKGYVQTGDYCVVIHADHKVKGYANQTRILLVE
Outline: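 Compounds are tested as eight-point concentration series. Reactions contain 0.2 nM LmPYK E451W, 0.5 mM PEP, 0.1 mM ADP, 7 mM MgCl2 and 50 mM KCl at pH 7.2, run 1 h at room temperature, then read by PKLight luminescence.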

[12] = molecular target: Pyruvate kinase PKM (Homo sapiens) (UniProt P14618); assay: qHTS Assay for Activators of Human Muscle Pyruvate Kinase (AID 954; active = well fitted curve in the direction sought with a large enough effect, not every such curve was filed as active;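 note: 0% = uninhibited enzyme and -100% = no enzyme or full thiadiazolimine inhibition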)
Sequence of Pyruvate kinase PKM (Homo sapiens) (P14618 whole entry, looked up): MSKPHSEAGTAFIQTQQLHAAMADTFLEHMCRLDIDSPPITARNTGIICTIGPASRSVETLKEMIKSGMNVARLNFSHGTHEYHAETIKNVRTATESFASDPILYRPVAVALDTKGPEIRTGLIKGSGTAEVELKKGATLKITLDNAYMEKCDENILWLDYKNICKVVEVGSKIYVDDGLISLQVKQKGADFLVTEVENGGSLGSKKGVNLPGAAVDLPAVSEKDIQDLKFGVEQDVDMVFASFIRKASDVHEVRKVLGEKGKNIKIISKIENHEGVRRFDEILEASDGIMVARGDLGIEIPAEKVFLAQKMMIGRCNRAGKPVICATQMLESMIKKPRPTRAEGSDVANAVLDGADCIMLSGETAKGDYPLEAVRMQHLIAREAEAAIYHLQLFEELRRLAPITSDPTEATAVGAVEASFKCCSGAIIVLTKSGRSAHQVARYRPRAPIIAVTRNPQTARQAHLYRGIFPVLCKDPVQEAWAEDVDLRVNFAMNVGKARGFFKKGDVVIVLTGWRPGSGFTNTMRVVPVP
Outline: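 Human PKM2 activity is measured as ATP generation, detected by luciferase-coupled luminescence. The enzyme (0.1 nM) acts on 0.5 mM PEP and 0.1 mM ADP for 1 h at ambient temperature; data are normalized to uninhibited and full-inhibition wells.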

[13] = molecular target: Alpha-galactosidase A (Homo sapiens) (UniProt P06280); assay: Counterscreen for Glucocerebrosidase Inhibitors: qHTS Assay for Human alpha-Galactosidase at pH 4.5 (AID 992); note: 0% is about no effect
Sequence of Alpha-galactosidase A (Homo sapiens) (P06280 whole entry, looked up): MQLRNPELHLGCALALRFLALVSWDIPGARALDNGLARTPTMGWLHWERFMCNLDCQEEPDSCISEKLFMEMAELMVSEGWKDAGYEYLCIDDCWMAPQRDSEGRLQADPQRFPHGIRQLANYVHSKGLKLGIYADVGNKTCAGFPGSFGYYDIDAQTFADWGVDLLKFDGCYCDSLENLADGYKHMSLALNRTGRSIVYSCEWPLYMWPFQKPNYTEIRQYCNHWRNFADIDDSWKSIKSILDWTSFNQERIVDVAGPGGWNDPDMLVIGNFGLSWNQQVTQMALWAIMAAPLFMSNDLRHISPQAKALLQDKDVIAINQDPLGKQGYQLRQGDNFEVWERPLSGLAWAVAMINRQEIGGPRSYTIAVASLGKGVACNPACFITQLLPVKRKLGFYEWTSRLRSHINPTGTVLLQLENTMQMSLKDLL
Outline: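 Quantitative HTS: compounds tested from 0.7 nM up to 77 uM against 2 nM enzyme with 80 uM 4-MU alpha-D-galactopyranoside. The 20 min room-temperature reaction is stopped with 1M NaOH/1M glycine, pH 10.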

[14] = molecular target: alpha-glucosidase (Oryza sativa, rice) (UniProt Q653V4); assay: Counterscreen for Glucocerebrosidase Inhibitors: qHTS Assay for Rice alpha-Glucosidase at pH 5.0 (AID 997);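 note: 0% = full activity with enzyme and -100% = basal without enzyme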
Outline: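 Rice alpha-glucosidase (4 nM final) with 400 uM 4-methylumbelliferyl-alpha-D-glucopyranoside in citrate buffer pH 5.0, 20 min at room temperature, stopped at pH 10; fluorescence 365/440 nm, compounds 0.7 nM–77 uM, AC50 from Hill fits.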

CC1=CC(=O)CC(C)(C)C1(O)/C=C/C(C)=C\C(=O)O (stereo not given)
inactive: outcome [1] | activation [2] -1.58%

COS(C)(=O)=O
inactive: outcome [3] | outcome [4]

C=C(C)[C@H]1CC=C(C)C(=O)C1
inactive: activation [5] 12.8% and -1.39% | outcome [6] | outcome [7]

C=CC(C)(O)CCC=C(C)C (stereo not given)
inactive: outcome [1]

CN1[C@@H]2CC[C@H]1CC(OC(=O)[C@@H](O)c1ccccc1)C2 (stereo not given in full)
inactive: Potency [8] | Potency [9] | outcome [10] | outcome [11] | outcome [12] | outcome [13] | outcome [14]
